Measurements reported in PubChem BioAssay (NCI).
“And” between values parts separate entries of the source, which are not always exact repeats. Identical values can stand only once. This is part of a sample that, as a whole, favours compounds with a hit. Of some 83,000 tested, about 20% had one in any assay.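 Treatment: one concentration, 48 hours, 96-well format. Scoring: percent growth, with anything below 10 considered active.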 Values without a mark were called inactive. The source made the active and inactive calls.

The molecules below were run on MDA-MB-468 breast (assay: NCI-60 one-dose screen, 48 h (100 = growth as untreated, 0 = no growth, -100 = all killed)). Details: 10 µM unless noted.

Compound	growth
N=c1ccn2c(n1)OC1C(O)C(CO)OC12 (stereo not given)	6.2% (active)
O=S(=O)(NCCNc1cc(-c2cn(-c3ccccc3)nc2-c2ccccc2)ccn1)c1cccc2ccccc12	36.6%
C=CCn1c(C)nc2ccc(Nc3nc(Nc4ccc(F)cc4)nc4ccccc34)cc21	49.3%
Cc1cccc2c1NC(=O)[C@@]21[C@H](C(=O)c2ccccc2)[C@]2(C(=O)Nc3ccccc32)[C@H]2CCCN21	22.2% [100 µM]
NS(=O)(=O)c1ccc(N2CC(c3nc4ccccc4[nH]3)CC2=O)cc1 (stereo not given)	113%
C=CC(=O)N1CC2(CCC(n3nc(-c4ccc(Oc5ccccc5)cc4)c4c(N)ncnc43)CC2)C1	-58.1% (active)
CC1(C)CC(=O)C2=C(C1)OC1=C(C(=O)CC(C)(C)C1)C2c1ccc(OCc2cn(-c3ccc(F)cc3F)nn2)cc1	103%
O=S(=O)(O)c1cnccn1	105%
O=C(Nc1ccc(Br)cc1F)c1cc(Cl)ccc1O	-14.5% (active)
COCc1cc2c(cc1Br)OCO2	110%
Nc1nc(N=Nc2ccc(O)cc2)cc(=O)[nH]1	91.5%
O=C(NCCO)Nc1ccc(-c2nc(N3CCOCC3)c3cccn3n2)cc1	-24.2% (active)
C1=C2CCCC3=Cc4ccccc4OC23Oc2ccccc21	25.5%
Cc1[nH]c(C(=O)Nc2cccc(OC3CCNCC3)c2)c(Cl)c1Cl	40.9%
O=C1Nc2cc(-c3ccc(NC(=O)C4CC4)cc3)ccc2/C1=C/c1ccc[nH]1	0.756% (active)
CC(C)(C)c1nc(-c2ccc(O)c(O)c2)cs1	53.5%
NS(=O)(=O)c1ccc(-n2ncc(NC(=O)Nc3ccc(S(=O)(=O)Nc4nccs4)cc3)c2-c2ccccc2)cc1	102%
C=CCn1c(SCC(=O)Nc2cccc(C(=O)/C=C/c3ccc(OC)c(OC)c3)c2)nc2ccccc2c1=O	80.9%
Cc1c(Br)cccc1NC(=O)c1sc2nc3c(cc2c1N)CN(Cc1ccccc1)CC3	16.8%
O=C(/C=C/c1cccc([N+](=O)[O-])c1)c1ccc(Nc2nc(N3CCCCC3)nc(N3CCCCC3)n2)cc1	121%
CCN(CC)CCCNCc1cc(-c2ccccc2)nc2ccccc12	91.5%
COc1cc2nc(-c3ccc(C(F)(F)F)cc3)cc(OCCN3CCCCC3)c2cc1OC	93.6%
Nc1nc2ncc(CNc3ccc(C(=O)N[C@@H](CCc4nn[nH]n4)C(=O)O)cc3)nc2c(=O)[nH]1	93.9% and 98.6%
CN1CCN(Cc2ccc(NC(=O)c3cncc(C#Cc4cnc5ccc(Cl)nn45)c3)cc2C(F)(F)F)CC1	-20.1% (active)
COc1cc(/C=C2\CN(S(=O)(=O)c3ccc(C)cc3)C/C(=C\c3cc(CN4CCCCC4)c(O)c(OC)c3)C2=O)cc(CN2CCCCC2)c1O	-63.3% (active)
